Outcome and AC50 data for 25 molecules are collected here from PubChem BioAssay (EPA / NIEHS).

A short description of assay [1]: APR_HepG2_P-H2AX_72hr: Apredica 72-hour HepG2 Assay for H2AX Phosphorylation (AID 2282916).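 Further: phospho-histone H2A.x immunostain intensity per cell marking DNA damage.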 The note with it: imaging, actives raise or lower the signal. The method in brief: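 Readout: phospho-H2A.x immunofluorescence (FITC secondary) plus Hoechst nuclear stain, high-content imaging at 20x, six fields/well. HepG2, 72 hr compound exposure, 0.39–200 uM, final DMSO 0.5% v/v. Gain or loss fitted relative to DMSO baseline.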

A short description of assay [2]: APR_HepG2_MitoMembPot_72hr: Apredica 72-hour HepG2 Assay for Mitochondrial Membrane Potential (AID 2282917). The settings on record: imaging, actives raise or lower the signal. The procedure, abridged:
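Membrane potential read by MitoTracker Red CMXRos (250 nM, 30 min, pre-fixation) fluorescence imaging of HepG2 after 72 hr exposure. Ten concentrations, 0.39–200 uM, duplicate wells, 0.5% DMSO; fitted in both directions against DMSO baseline.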

Assay [3] in a line: APR_HepG2_MitoticArrest_72hr: Apredica 72-hour HepG2 Assay for Mitotic Arrest (AID 2282918). The note with it: high-content imaging, actives raise or lower the signal. The procedure, abridged: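 High-content imaging of fixed human HepG2 cells after 72 h compound exposure (0.39–200 uM, duplicates, 0.5% DMSO); mitotic arrest scored from phospho-histone H3 and nuclear Hoechst staining relative to DMSO.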

A short description of assay [4]: APR_HepG2_MicrotubuleCSK_72hr: Apredica 72-hour HepG2 Assay for Microtubule CSK Stabilty (AID 2282919). The settings on record: HepG2 microtubule cytoskeleton, high-content imaging, actives raise or lower the signal. The procedure, abridged:
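High-content imaging of alpha-tubulin staining in fixed HepG2 cells after 72 hr treatment with ten concentrations from 0.39 to 200 uM (0.5% DMSO). Fitting was bidirectional against DMSO; taxol served as positive control.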

The nature of assay [5]: APR_HepG2_P-H2AX_24hr: Apredica 24-hour HepG2 Assay for H2AX Phosphorylation (AID 2282920). The settings on record: high-content imaging, actives raise or lower the signal. The method in brief:
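High-content imaging of phospho-histone H2A.x immunofluorescence, nuclei counterstained with Hoechst 33342, in fixed HepG2 cells. Compounds ran 0.39–200 uM in duplicate for 24 h, final DMSO 0.5%. Signal change fitted both directions against DMSO.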

Assay [6] is described as follows: APR_HepG2_StressKinase_24hr: Apredica 24-hour HepG2 Assay for Stress Kinase (AID 2282922). The note with it: HepG2 stress kinase (phospho-c-Jun) imaging, actives raise or lower the signal. The method in brief: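 High-content imaging of phospho-c-Jun immunofluorescence in fixed, permeabilized HepG2 cells after 24 h dosing. Ten concentrations, 0.39 to 200 uM, run in duplicate at 0.5% v/v DMSO; gain or loss of signal versus DMSO.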

The nature of assay [7]: APR_HepG2_p53Act_72hr: Apredica 72-hour HepG2 Assay for p53 Activation (AID 2282923).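 Further: average cellular p53 protein immunofluorescence intensity in HepG2 cells.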 The note with it: high-content imaging, actives raise or lower the signal. The method in brief:
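Readout: p53 immunofluorescence quantified by automated high-content imaging at 20x, six fields per well, nuclei located via Hoechst. Dosing ran 72 hr over ten concentrations from 0.39 to 200 uM; bidirectional curve fitting against DMSO baseline.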

Assay [8] in a line: APR_HepG2_MitoMass_72hr: Apredica 72-hour HepG2 Assay for Mitochondrial Mass (AID 2282924).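 Further: MitoTracker Red CMXRos stain intensity per cell imaged as mitochondrial mass.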 The settings on record: high-content imaging, actives raise or lower the signal. The procedure, abridged: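 Readout is imaged MitoTracker Red (250 nM, 30 min, pre-fixation) signal, fitted bidirectionally against DMSO baseline. Human HepG2 liver cells received compound 0.39–200 uM in duplicate for 72 hr, final DMSO 0.5%.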

Assay [9] in a line: APR_HepG2_NuclearSize_72hr: Apredica 72-hour HepG2 Assay for Nuclear Size (AID 2282925). The note with it: high-content imaging, actives raise or lower the signal. The procedure, abridged:
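Nuclear size was read by high-content imaging of Hoechst 33342 stain after formaldehyde fixation. Compounds ran 72 h on HepG2 at 0.39 to 200 uM, with final DMSO 0.5% v/v. Curves fitted both directions relative to DMSO control.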

Activity calls are given as the source filed them. How the source made its calls: active means hit-call score of the fitted dose curve at least 0.9, where 1 is the maximum; inactive means score below 0.9.

As for `CC(=O)S[C@H](C(=O)N[C@H]1Cc2ccccc2[C@H]2CCC[C@@H](C(=O)O)N2C1=O)C(C)C`, the molecule was classed as inactive in assay [1], in assay [2], in [3], in [4], in assay [5] and in assay [6]. In addition, the call in assay [7], in assay [8] and in [9] was inactive.

One may read the AC50 as the concentration at which the activity in the assay is half-maximal. Regarding `CSc1ccc(Oc2ccc(S(N)(=O)=O)cc2CN(C)C)cc1C`, the molecule was called inactive in assay [1], in assay [2], in assay [3], in assay [4], in assay [6] and in assay [8]. In addition, in assay [9], the call was inactive. Besides, in [5], the AC50 is 92.5 µM (active).

For the molecule `CN(C)C(=O)NC1(c2ccccc2)CCN(CCC[C@]2(c3ccc(Cl)c(Cl)c3)CCCN(C(=O)c3ccccc3)C2)CC1`, the AC50 in assay [1] was 15.1 µM (active); in assay [2], 25.4 µM (active); in [3], 9.82 µM (active); in [5], 22.5 µM (active); in assay [7], 10.3 µM (active). The molecule was classed as inactive in [4], in assay [6], in [8] and in [9].

Consider `CC(=O)OC1CC(C)OC(C)O1` (centres undefined), for which the outcome in assay [1], in [2], in assay [3], in [4], in assay [5] and in assay [6] was inactive. Further, the molecule was called inactive in assay [8] and in [9].

For the molecule `C=CCCCCCCCCCCCC`, the AC50 was 98.6 µM (active) in assay [1], 99 µM (active) in [5] and 93.4 µM (active) in [7]. The molecule was called inactive in [2], in [3], in [4], in assay [6], in assay [8] and in assay [9].

For the molecule `C/C=C/C=C/C(=O)O`, the AC50 was 93 µM (active) in [1], 98.2 µM (active) in assay [3], 47.5 µM (active) in [8] and 60.7 µM (active) in assay [9]. Moreover, the result in assay [2], in assay [4], in [5] and in assay [6] was inactive.

As to `NC=O`, the molecule was classed as inactive in assay [1], in [2], in assay [3], in assay [4], in assay [5] and in assay [6]. In addition, the result in assay [8] and in assay [9] was inactive.

`CC(C)OC(=O)C(C)(C)Oc1ccc(C(=O)c2ccc(Cl)cc2)cc1`: the molecule was called inactive in assay [1], in assay [2], in assay [3], in [4], in assay [5] and in assay [6]. Also, the outcome in [8] and in assay [9] was inactive.

With `Cc1cn([C@H]2C=C[C@@H](CO)O2)c(=O)[nH]c1=O`, the result in assay [1], in [2], in assay [3], in assay [4], in assay [5] and in assay [6] was inactive. The result in [8] and in assay [9] was inactive.

Take `Cc1ccc(-c2cc(C(F)(F)F)nn2-c2ccc(S(N)(=O)=O)cc2)cc1`: the figures for the AC50 in assay [1] and in [5] were 100 µM (active) and 106 µM (active), respectively. Moreover, the result in [2], in [3], in assay [4], in [6], in assay [8] and in assay [9] was inactive.

With `CC(C)c1cccc(C(C)C)c1`, the molecule was called inactive in [1], in assay [2], in assay [3], in assay [4], in [5] and in assay [6]. The call in [8] and in assay [9] was inactive.

For the molecule `CCCCCCCCCCCCCCCCO`, the outcome in assay [1], in [2], in assay [3], in assay [4], in assay [5] and in assay [6] was inactive. Further, the molecule was classed as inactive in assay [8] and in [9].

On to `O=Cc1ccccc1C=O`, for which the molecule was called inactive in assay [1], in assay [2], in assay [3], in assay [4], in [5] and in assay [6]. The molecule was called inactive in [8] and in assay [9].

On to `Cc1occc(=O)c1O`, for which the molecule was called inactive in assay [1], in assay [2], in [3], in [4], in assay [5] and in [6]. Besides, the molecule was called inactive in assay [8] and in assay [9].

For `Cc1c(C)c2c(c(C)c1O)CCC(C)(COc1ccc(CC3SC(=O)NC3=O)cc1)O2` (centres undefined), the AC50 in assay [1] was 89.5 µM (active); in assay [2], 135 µM (active); in [3], 54.3 µM (active); in [7], 65.2 µM (active); in [8], 61.8 µM (active). Moreover, the molecule was called inactive in assay [4], in assay [5], in [6] and in assay [9].

As to `Oc1ccccc1O`, the AC50 is 53.2 µM (active) in assay [1] and 67.9 µM (active) in assay [5]. For the same molecule, the call in assay [6], in assay [7] and in assay [9] was inactive.

On to `CC(COCC(C)OC(=O)c1ccccc1)OC(=O)c1ccccc1` (centres undefined), for which the result in assay [1], in assay [2], in assay [3], in assay [4], in assay [5] and in assay [6] was inactive. Moreover, the result in assay [8] and in assay [9] was inactive.

Take `CC(=O)CC(c1ccccc1)c1c(O)c2ccccc2oc1=O` (centres undefined): the molecule was called inactive in assay [1], in assay [2], in assay [3], in [4], in assay [5] and in assay [6]. The molecule was called inactive in assay [8] and in assay [9].

Regarding `CC(C)COC(=O)CCCCC(=O)OCC(C)C`, the call in [1], in assay [2], in assay [3], in assay [4], in assay [5] and in assay [6] was inactive. Besides, the outcome in assay [8] and in [9] was inactive.

For the molecule `O=C(Oc1ccccc1)c1cccc(C(=O)Oc2ccccc2)c1`, the molecule was called inactive in [1], in [2], in assay [3], in assay [4], in assay [5] and in assay [6]. For the same molecule, the molecule was called inactive in assay [8] and in [9].

In the case of `CO[C@@H]1COCC[C@@H]1N[C@@H]1CC[C@@](C(=O)N2CCc3ncc(C(F)(F)F)cc3C2)(C(C)C)C1`, the molecule was classed as inactive in assay [1], in [2], in assay [3], in assay [4], in assay [5] and in assay [6]. In addition, the molecule was classed as inactive in assay [7], in assay [8] and in [9].

Consider `NC1CCCCC1`, for which the molecule was classed as inactive in assay [1], in assay [2], in assay [3], in assay [4], in [5] and in assay [6]. The call in assay [8] and in assay [9] was inactive.

For `CS(=O)(=O)c1ccc([C@@H](C[C@H]2CCC(=O)C2)C(=O)Nc2cnccn2)cc1Cl`, the outcome in [1], in assay [2], in assay [3], in assay [4], in assay [5] and in assay [6] was inactive. Moreover, the molecule was called inactive in [7] and in assay [9]. In addition, the AC50 in assay [8] was 43.7 µM (active).

Consider `N[C@@H](Cc1c[nH]c2ccccc12)C(=O)O`, for which the outcome in [1], in assay [2], in assay [3], in [4], in [5] and in [6] was inactive. The molecule was called inactive in assay [8] and in [9].

Turning to `CN(C)CCCN1c2ccccc2Sc2ccc(Cl)cc21`, the AC50 in [1] is 81.2 µM (active); in assay [2], 112 µM (active); in assay [3] it was 26 µM (active); in [5], 26 µM (active); in [6], 25.2 µM (active); in assay [7] it was 100 µM (active). The outcome in assay [4], in assay [8] and in assay [9] was inactive.
